Read-out in experiment [1]: sulfotransferase 2A1 (SULT2A1), SULT2A1 (gene 6822)
Nature of the experiment: LTEA_HepaRG_SULT2A1: Life Technologies and Expression Analysis (LTEA) Assay for sulfotransferase 2A1 (SULT2A1) using HepaRG (AID 2283531). The following applies: mRNA level, 48 h; actives raise or lower the signal. In a few lines: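 Gene-expression endpoint in a human liver cell line: SULT2A1 mRNA change after 48 h chemical treatment, curves fitted in both directions relative to 0.5% DMSO vehicle. Concentrations spanned eight half-log steps from 100 uM.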

Read-out in experiment [2]: Transforming Growth Factor (TGFA), TGFA (gene 7039)
Nature of the experiment: LTEA_HepaRG_TGFA: Life Technologies and Expression Analysis (LTEA) Assay for Transforming Growth Factor (TGFA) using HepaRG (AID 2283532). The following applies: mRNA level, 48 h; actives raise or lower the signal. In a few lines:
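Differentiated human HepaRG cells, plated 48 h then switched to serum-free induction medium, were exposed in duplicate for 48 h to 8-point half-log series from 100 uM in 0.5% DMSO. TGFA mRNA measured by qRT-PCR, normalized to ACTB/GAPDH/POLR2A, bidirectional fit versus DMSO.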

Read-out in experiment [3]: Transforming Growth Factor (TGFB1), TGFB1 (gene 7040)
Nature of the experiment: LTEA_HepaRG_TGFB1: Life Technologies and Expression Analysis (LTEA) Assay for Transforming Growth Factor (TGFB1) Transporter using HepaRG (AID 2283533). The following applies: mRNA level, 48 h; actives raise or lower the signal. In a few lines:
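Eight-point concentration-response (max 100 uM, half-log) in HepaRG under serum-free induction conditions, 48 h. TGFB1 mRNA by qRT-PCR, housekeeping-normalized.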

Read-out in another experiment: TIMP1, TIMP1 (gene 7076)
Kind of experiment: LTEA_HepaRG_TIMP1: Life Technologies and Expression Analysis (LTEA) Assay for TIMP1 using HepaRG (AID 2283534). The following applies: mRNA level, 48 h; actives raise or lower the signal. Summed up: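 TIMP1 induction or repression in HepaRG cells after 48 h chemical exposure (eight concentrations, highest 100 uM), assessed by normalized qRT-PCR with bidirectional fitting to DMSO controls.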

Read-out in experiment [4]: Tumor necrosis factor receptor 1 (TNFRSF1A), TNFRSF1A (gene 7132)
Nature of the experiment: LTEA_HepaRG_TNFRSF1A: Life Technologies and Expression Analysis (LTEA) Assay for Tumor necrosis factor receptor 1 (TNFRSF1A) using HepaRG (AID 2283535). Particulars: mRNA level, 48 h; actives raise or lower the signal. Summed up: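 Assay uses 48 h chemical treatment of differentiated HepaRG monolayers, tested in duplicate at eight concentrations from 100 uM downward in 0.5% DMSO. mRNA is normalized to ACTB, GAPDH and POLR2A, with induction or suppression fitted relative to vehicle.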

Read-out in experiment [5]: Thyroid Hormone Responsive (THRSP), THRSP (gene 7069)
Kind of experiment: LTEA_HepaRG_THRSP: Life Technologies and Expression Analysis (LTEA) Assay for Thyroid Hormone Responsive (THRSP) using HepaRG (AID 2283536). The following applies: mRNA level, 48 h; actives raise or lower the signal. In a few lines: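 Differentiated human HepaRG cells were exposed in duplicate for 48 h in serum-free induction medium to eight concentrations (top 100 uM, half-log steps, 0.5% DMSO). Expression was quantified by TaqMan qRT-PCR, normalized to ACTB, GAPDH and POLR2A, with bidirectional fitting against DMSO.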

Read-out in experiment [6]: Cellular tumor antigen p53 (Homo sapiens) (UniProt P04637)
Kind of experiment: LTEA_HepaRG_TP53: Life Technologies and Expression Analysis (LTEA) Assay for Tumor Protein P53 (TP53) using HepaRG (AID 2283537). The following applies: mRNA level, 48 h; actives raise or lower the signal. Summed up: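 Differentiated HepaRG cells in serum-free induction medium exposed 48 h in duplicate to 8 half-log concentrations, top 100 uM, 0.5% DMSO. TP53 mRNA by TaqMan qRT-PCR (Fluidigm), normalized to ACTB, GAPDH, POLR2A; fitted bidirectionally versus DMSO.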

Read-out in experiment [7]: UDP glucuronosyltransferase (UGT1A1), UGT1A1 (gene 54658)
Kind of experiment: LTEA_HepaRG_UGT1A1: Life Technologies and Expression Analysis (LTEA) Assay for UDP glucuronosyltransferase (UGT1A1) using HepaRG (AID 2283538). Particulars: mRNA level, 48 h; actives raise or lower the signal. Summed up:
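Readout is UGT1A1 transcript level by qRT-PCR, normalized to three housekeeping genes, after 48 h chemical treatment of HepaRG cells. Concentrations ran from 100 uM down in half-log steps with 0.5% DMSO, and gain or loss relative to DMSO was fitted.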

Read-out in experiment [8]: UDP glucuronosyltransferase (UGT1A6), UGT1A6 (gene 54578)
Nature of the experiment: LTEA_HepaRG_UGT1A6: Life Technologies and Expression Analysis (LTEA) Assay for UDP glucuronosyltransferase (UGT1A6) using HepaRG (AID 2283539). Particulars: mRNA level, 48 h; actives raise or lower the signal. Summed up: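 Measures mRNA change in HepaRG hepatic cells exposed 48 h to chemicals (eight-point, maximum 100 uM, 0.5% DMSO vehicle) in serum-free induction medium. Expression normalized to endogenous controls; DMSO served as negative control and baseline.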

Read-out in experiment [9]: X-box binding protein 1 (XBP1), XBP1 (gene 7494)
Nature of the experiment: LTEA_HepaRG_XBP1: Life Technologies and Expression Analysis (LTEA) Assay for X-box binding protein 1 (XBP1) using HepaRG (AID 2283540). The following applies: mRNA level, 48 h; actives raise or lower the signal. In a few lines:
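Eight concentrations (half-log, highest 100 uM, 0.5% DMSO) tested in duplicate on HepaRG cells over 48 h in serum-free induction medium; qRT-PCR of XBP1 normalised to ACTB, GAPDH, POLR2A.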

A short description of experiment [10]: LTEA_HepaRG_LDH_cytotoxicity: Cytotoxicity Assessment in the Life Technologies and Expression Analysis (LTEA) Assay (AID 2283563; active = hit-call score of the fitted dose curve at least 0.9, where 1 is the maximum). Summed up:
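Spent-medium LDH after 48 h chemical exposure of HepaRG cells in serum-free induction medium; eight concentrations, half-log dilutions from 100 uM, duplicate wells, fitted upward relative to 0.5% DMSO.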

A short description of experiment [11]: ATG_XTT_Cytotoxicity: Cytotoxicity Assessment in the Attagene TRANS-FACTORIAL HepG2 Assay (AID 2283584; active = hit-call score of the fitted dose curve at least 0.9, where 1 is the maximum). In a few lines:
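24 h chemical exposure of reporter-transfected HepG2; XTT signal loss vs DMSO indicates cytotoxicity.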

In experiment [12] the target is Cellular tumor antigen p53 (Homo sapiens) (UniProt P04637). Nature of the experiment: TOX21_p53_BLA_p2_ratio: Tox21 HCT-116 p53 Agonism Beta-lactamase Assay, Ratio, Phase 2 (AID 2283592; active = hit-call score of the fitted dose curve at least 0.9, where 1 is the maximum). Summed up:
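Human colon HCT116 cells with an inducible p53 beta-lactamase reporter are exposed to test chemicals for 16 h at 37C. Reporter induction is read as the 460/530 nm emission ratio after CCF4-AM loading, normalized to DMSO.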

Experiment [13] in a line: TOX21_p53_BLA_p3_viability: Viability Assessment in the Tox21 HCT-116 p53 Agonism Beta-lactamase Assay, Phase 3 (AID 2283593; active = hit-call score of the fitted dose curve at least 0.9, where 1 is the maximum;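 also: cells exposed to compound for 16 h before reading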). Summed up: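 HCT-116 cells (4000/well) rested 5 h at 37C, then got DMSO compounds by pin tool (217-fold dilution) for 16 h at 37C, 5% CO2. After the bla read, CellTiter-Glo was added and luminescence read at 30 min, room temperature.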
Experiment [14] concerns the target Cellular tumor antigen p53 (Homo sapiens) (UniProt P04637). Nature of the experiment: TOX21_p53_BLA_p3_ratio: Tox21 HCT-116 p53 Agonism Beta-lactamase Assay, Ratio, Phase 3 (AID 2283596; active = hit-call score of the fitted dose curve at least 0.9, where 1 is the maximum). Summed up: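 HCT116 p53-bla cells (4000/well) given compound in DMSO (217-fold dilution) after 5 h, incubated 16 h at 37C. CCF4-AM substrate 2 h at room temperature; 460/530 nm emission ratio, gain fitted against DMSO.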

The nature of experiment [15]: TOX21_p53_BLA_p4_viability: Viability Assessment in the Tox21 HCT-116 p53 Agonism Beta-lactamase Assay, Phase 4 (AID 2283597; active = hit-call score of the fitted dose curve at least 0.9, where 1 is the maximum;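 also: hits lower the luminescence signal meaning cytotoxicity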). In a few lines: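 Luminescent ATP readout (CellTiter-Glo, 30 min, room temperature) in the same wells as the p53 bla ratio. HCT116 cells were treated for 16 h at 37C with DMSO-dissolved compounds.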
In experiment [16] the target is Cellular tumor antigen p53 (Homo sapiens) (UniProt P04637). Nature of the experiment: TOX21_p53_BLA_p5_ratio: Tox21 HCT-116 p53 Agonism Beta-lactamase Assay, Ratio, Phase 5 (AID 2283599; active = hit-call score of the fitted dose curve at least 0.9, where 1 is the maximum). Summed up: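 HCT-116 cells carrying a p53-inducible beta-lactamase reporter were seeded at 4000 cells/well and dosed after 5 h with compound in DMSO (217-fold dilution). After 16 h at 37C, CCF4-AM substrate was added for 2 h, and the 460/530 nm emission ratio was scored as gain-of-signal versus DMSO.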
Sequence of Cellular tumor antigen p53 (Homo sapiens) (P04637 whole entry, looked up): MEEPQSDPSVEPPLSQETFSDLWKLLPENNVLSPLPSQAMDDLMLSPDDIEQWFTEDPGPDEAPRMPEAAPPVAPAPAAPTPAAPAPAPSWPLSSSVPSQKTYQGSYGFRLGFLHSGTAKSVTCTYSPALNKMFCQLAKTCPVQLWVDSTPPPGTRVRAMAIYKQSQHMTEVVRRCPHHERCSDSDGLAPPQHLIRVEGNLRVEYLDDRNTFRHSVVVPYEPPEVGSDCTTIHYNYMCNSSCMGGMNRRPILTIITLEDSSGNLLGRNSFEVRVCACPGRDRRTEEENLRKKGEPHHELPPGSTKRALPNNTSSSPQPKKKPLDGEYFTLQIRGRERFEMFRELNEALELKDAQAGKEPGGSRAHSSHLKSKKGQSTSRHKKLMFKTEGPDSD

For experiment [17] the target is unchanged. Kind of experiment: TOX21_p53_BLA_p4_ratio: Tox21 HCT-116 p53 Agonism Beta-lactamase Assay, Ratio, Phase 4 (AID 2283601; active = hit-call score of the fitted dose curve at least 0.9, where 1 is the maximum). Summed up: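 HCT116 cells carrying an inducible beta-lactamase reporter were plated at 4000 cells/well, rested 5 h, then exposed to compounds in DMSO (217-fold dilution) for 16 h at 37C. CCF4-AM substrate was loaded 2 h at room temperature; 460/530 nm emission ratio scored gain-of-signal versus DMSO.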

Experiment [18] in a line: TOX21_p53_BLA_p5_viability: Viability Assessment in the Tox21 HCT-116 p53 Agonism Beta-lactamase Assay, Phase 5 (AID 2283600; active = hit-call score of the fitted dose curve at least 0.9, where 1 is the maximum). Summed up:
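Seeded cells (4000/well) settle 5 h before compound addition. Plates then incubate 16 h at 37C, receive FRET substrate for 2 h, and finally CellTiter-Glo, with luminescence measured after a 30 min room-temperature incubation.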

Results filed as inconclusive are left out. Active and inactive are the calls of the source. The calls were made as follows, unless noted: active = hit-call score of the fitted dose curve at least 0.9, where 1 is the maximum; inactive = score below 0.9.

For orientation: AC50 means the midpoint of the concentration-response curve, whichever way the signal moves.

With `CNC(=S)S`, the outcome in experiment [1] is “inactive”; in experiment [2] it was “inactive”; in experiment [3], “inactive”; with TIMP1, TIMP1 (gene 7076), “inactive”; in experiment [4], “inactive”; in [5] it was “inactive”. Further, the result in [6], in [7], in experiment [8], in experiment [9], in experiment [10] and in [11] was inactive. The outcome in experiment [12], in experiment [13], in experiment [14], in [15], in experiment [16] and in experiment [17] was inactive.

On to `C=CCC1=C(C)[C@@H](OC(=O)[C@@H]2[C@@H](C=C(C)C)C2(C)C)CC1=O`, for which the outcome in experiment [1] is “inactive”; in experiment [2] it was “inactive”; in experiment [3], “inactive”; with TIMP1, TIMP1 (gene 7076), “inactive”; in experiment [4], “inactive”; in [5], “inactive”. For the same compound, the result in experiment [6], in experiment [7], in experiment [8], in experiment [9], in [12] and in experiment [13] was inactive. For the same compound, the result in experiment [14], in experiment [15], in experiment [16], in [18] and in [17] was inactive.

For the compound `COc1cnc(OC)n2nc(NS(=O)(=O)c3c(OCC(F)F)cccc3C(F)(F)F)nc12`, the outcome in [1] was “inactive”; in [2], “inactive”; in experiment [3], “inactive”; with TIMP1, TIMP1 (gene 7076) it was “inactive”; in experiment [4], “inactive”; in [6] it was “inactive”. Besides, the outcome in experiment [8], in [9], in [10], in experiment [11], in experiment [12] and in [13] was inactive. Moreover, the result in [14], in experiment [18] and in experiment [17] was inactive. For the same compound, the AC50 in [5] is 50 µM (active); in [7] it was 19 µM (active).
